TDP1 cell CPT = growth inhibition of DT40 Tdp1-/-;hTDP1 cells with camptothecin (screen for TDP1 inhibitors) | chicken DT40 Tdp1-/-;hTDP1 cells + 20 nM CPT, ATP luminescence, 48 h | Potency, µM (titrated, usually from 46.2 µM), inactives show at the top dose activity change, negative = growth inhibition, most hits filed as inhibitors | 12% of 420,000 active | AID 686979; note: potency is the fitted concentration of half-maximal effect; nearly all actives have a fitted effect of over 55% in size
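Chicken DT40 Tdp1-/- cells complemented with human TDP1, 400 cells/well, exposed to compounds plus 20 nM camptothecin for at least 48 h at 37 C; viability read as ATP content by CellTiter-Glo luminescence.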
IL-1B inflam inh = blocks inflammasome-driven IL-1 beta release; 4.7% of 360,000 active; THP-1 LPS/ATP IL-1B secretion, AlphaLISA, 16 h; stronger effect = lower value; activity change, % at 57.5 µM; in the data active = activity change below about -50%; inconclusive = mostly about -30% to -49%
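Secreted IL-1B measured by AlphaLISA bead assay after 16 h compound exposure of THP-1 cells; compounds (final up to 57.5 uM) added 1 h before LPS (250 ng/mL) and ATP (1.25 mM) stimulation; lower signal means less secretion.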
HT1080-NT tox = kills 2HG-producing HT-1080-NT fibrosarcoma cells; Potency, µM (highest dose often 46.1 µM), for inactives: at the highest dose activity, negative = less viability, hits mostly cytotoxic; 1.6% of 360,000 active; AID 686970; HT-1080-NT fibrosarcoma viability, CellTiter-Glo ATP luminescence, 48 h;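 note: NT is the 2HG producing partner of a matched IDH1 knockdown line; potency is the fitted concentration of half-maximal effect; 0% = DMSO-treated cells and -100% = media-only wells without cells; nearly all actives have a fitted effect of over 55% in size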
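Toxicity toward the 2HG-producing NT line was scored as %Activity, normalised to DMSO and no-cell wells, from CellTiter-Glo luminescence after 48 hours' treatment.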
TDP1 cell noCPT = qHTS for Inhibitors of human tyrosyl-DNA phosphodiesterase 1 (TDP1): qHTS in cells in absence of CPT. Potency, µM (titrated, usually from 46.2 µM), for inactives: top-dose activity change, negative = growth inhibition, usual class: inhibitors. AID 686978, 2013. DT40 Tdp1-/- hTDP1 cells, no CPT, ATP luminescence, 48 h. 15% of 420,000 active; note: potency is the fitted concentration of half-maximal effect; nearly all actives have a fitted effect of over 55% in size
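Compound effects on proliferation are scored in DT40 Tdp1-/-;hTDP1 cells in the absence of CPT. ATP levels (CellTiter-Glo luminescence) are recorded after a ≥48 hr, 37 °C incubation.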
ELG1 DNA repair = ELG1-dependent DNA repair inhibition; HEK293T ELG1-luciferase reporter, luminescence, 16 h; DNA damage induced by 5-fluorouridine; Potency, µM (titrated, usually from 46.1 µM), without a hit: at the highest dose activity change, negative = inhibition, usual class: inhibitors; 2.3% of 330,000 active; note: potency is the fitted concentration of half-maximal effect; nearly all actives have a fitted effect of over 55% in size
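Step one: seed 2,000 cells per well. Step two: pin-transfer compound or DMSO alongside 5-fluorouridine. Step three: incubate 16 hr, 37 °C, 5% CO2. Step four: add ONE-Glo, wait 30 min, read luminescence.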
HT1080 IDH1KD tx = kills HT-1080 cells with IDH1 knockdown; 2% of 360,000 active; Potency, µM (titrated, usually from 46.1 µM), for the others: at the top dose activity, negative = toxicity, hits mostly cytotoxic; HT-1080 IDH1 knockdown viability, ATP luminescence, 48 h; AID 686971;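 note: potency is the fitted concentration of half-maximal effect; 0% = DMSO wells and -100% = cell-free medium wells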
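Luminescent ATP read-out (CellTiter-Glo, 10 min at room temperature) after 48 h compound exposure at 37 °C gave viability of IDH1-knockdown HT-1080 cells. Activity was normalised to DMSO and cell-free wells, then fitted as concentration-response curves.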
* hit, by the source's call; ? = inconclusive; nt = not tested or not shown; [ ] = another dose, or the depositor's remark. An excerpt weighted towards active compounds, which were near 19% of everything screened. Unless noted, calls come from the whole dose curve; as a rule, active = well fitted curve in the direction sought with a large enough effect; inconclusive = small, poorly fitted or top-dose-only effect, or another doubt; inactive = no such curve, though single readings can be large; an effect the other way counts as inactive or inconclusive. Unless noted, % is set by controls: 0 for no effect and ±100 for the full control effect.

SMILES	TDP1 cell CPT	IL-1B inflam inh	HT1080-NT tox	TDP1 cell noCPT	ELG1 DNA repair	HT1080 IDH1KD tx
CCOC(=O)C1(Cc2ccc(Cl)cc2)CCN(C(=O)c2sc(C)nc2C)CC1	12µM*	?	-5%	9.2µM*	?	-25%
O=C(NC(=S)NC12CC3CC(CC(C3)C1)C2)c1ccc(F)cc1	?	-5	-22%	23µM*	?	-29%
COc1ccc(C2(C)NC(=O)N(CC(=O)NC3CC3)C2=O)cc1 (centres undefined)	4%	16	3%	1%	17%	4%
Cc1ccc(C(=O)NCC2CCCN2S(=O)(=O)c2ccc(C)cc2)cc1 (centres undefined)	?	-14	-22%	?	1%	-23%
O=[N+]([O-])c1ccc(CSc2nc3ccccc3[nH]2)cc1	?	-23	5%	29µM*	?	1%
Cc1cc(Nc2ccc(O)cc2)n2c(nc3ccccc32)c1C#N	-2%	-1	-12%	-3%	-7%	-13%
Cc1coc2cc3oc(=O)c(Cc4ccccc4)c(C)c3cc12	-23%	23	10%	-28%	1%	10%
CCS(=O)(=O)Nc1ccc(C2=NN(C(=O)c3ccco3)C(c3ccco3)C2)cc1 (centres undefined)	4.6µM*	-4	?	4.1µM*	?	16µM*
COc1ccc(S(=O)(=O)NCc2cc(=O)n(C)c(=O)n2C)cc1C	?	18	6%	-5%	0%	10%
Cc1cc(C)cc(NC(=O)[C@H](NC(=O)[C@@H]2Cc3ccccc3CN2)c2ccccc2)c1	?	12	?	26µM*	?	?
O=C(COC(=O)c1ccc(Cl)nc1)NNC(=O)c1ccc(Br)cc1	0%	6	3%	16%	10%	-4%
Cc1ccc2nc(/C=C/c3cccc(F)c3)ccc2c1	1%	6	6%	?	?	-18%
Cc1ccc(Nc2nc(N)c3ccccc3n2)cc1C	15µM*	-97*	-27%	23µM*	?	?
Oc1ccc(-c2csc(-c3cccnc3)n2)c(O)c1	?	?	?	?	?	-19%
Cc1cc(C)n(CCCN2CCC(C(=O)Nc3cccc(-c4cccc(F)c4)c3)CC2)n1	?	-65*	-4%	18µM*	-17%	0%
CCN(CCNCC(O)COCc1ccc(Cl)cc1)c1cccc(C)c1 (centres undefined)	?	nt	16µM*	?	2%	?
CCc1nn(CC(=O)NCCOC)c(=O)c2cc3cc(F)ccc3n12	17%	nt	nt	2%	nt	nt
NC(=O)C1CC(=O)N(c2ccc(OCC(=O)Nc3ccc(F)cc3)cc2)C1 (centres undefined)	4%	8	8%	-29%	21%	2%
CCc1ccc(OCc2ccccc2C(=O)Nc2ccc3nc(C)cc(N)c3c2)cc1	5µM*	nt	nt	3.2µM*	nt	nt
COc1ccc(Br)cc1CNC(=O)c1ccc2c(c1)nc1n2CCCCC1	?	nt	nt	16µM*	nt	nt
O=C1/C(=C/c2cccc(Cl)c2)SC(=S)N1CCC(=O)N1CCCCC1CCO (centres undefined)	?	?	-12%	?	-27%	0%
Cc1ccc2oc3c(c(=O)c2c1)C(c1ccc(O)cc1)N(CCCN(C)C)C3=O (centres undefined)	-11%	nt	nt	15%	nt	nt
Cc1cc(C(=O)N2CCc3ccccc3C2)c(C)o1	16µM*	-15	9%	?	nt	10%
CC(=O)N1CCN(c2cc(-c3ccccc3)nc3cc(-c4cccc(Cl)c4)nn23)CC1	21µM*	3	4%	10µM*	nt	1%
S=C(c1ccc(-c2cccc(Cl)c2)o1)N1CCCCC1	-4%	18	-10%	?	?	-14%
SMILES	TDP1 cell CPT	IL-1B inflam inh	HT1080-NT tox	TDP1 cell noCPT	ELG1 DNA repair	HT1080 IDH1KD tx
CC1CCCC(NC(=O)CN(C)CC(=O)Nc2cccc(F)c2)C1C (centres undefined)	-19%	26	2%	-32%	-1%	-1%
CCOC(=O)[C@H]1[C@H]2COc3ccc(Br)cc3[C@H]2N2C(=O)CN(Cc3ccc(Cl)cc3)C(=O)[C@@]12C	?	-52*	-7%	23µM*	nt	-8%
c1ccc(CSC2=NCCCN2)cc1	3%	?	14%	0%	-1%	3%
COc1ccc(/C=C2\SC(=O)N(CCCC(=O)Nc3cc(Cl)ccc3C(=O)O)C2=O)cc1	33%	13	-8%	-1%	2.1µM*	4%
NC(=O)[C@H]1CC2(CC(c3cccc(NC(=O)COc4ccc(Cl)cc4)c3)=NO2)CN1C(=O)c1ccc(Cl)cc1 (some centres undefined)	18µM*	?	?	?	?	?
CCN(CC)CCNC(=S)Nc1ccc2nc(N3CCCC3)cc(C)c2c1	13µM*	-66*	?	10µM*	?	?
COCC1CCN(C(=O)c2cc(COc3ccccc3SC)on2)C1 (centres undefined)	?	5	-4%	-19%	14%	0%
COc1ccc(OC)c(S(=O)(=O)NC(=O)C2(C)CCN2C(=O)Cc2ccccc2Cl)c1 (centres undefined)	11%	26	10%	5%	nt	?
CCn1c(N2CCN(CC(=O)c3ccc(OC)cc3)CC2)nc2ccccc21	-6%	-16	-5%	-14%	-7%	-1%
CCn1c(Cc2ccc(OC)cc2)nc2ccccc21	?	-51*	-8%	-28%	-15%	-12%
CC(C)(C)NC(=O)c1cccc(NC(=O)c2ccco2)c1	-27%	-6	-2%	-22%	8%	-3%[9.24 µM]
COc1cc(CN(C(=O)c2ccc(C)cc2)c2ccccn2)cc(OC)c1OC	18µM*	nt	nt	21µM*	nt	nt
CCc1ccc(S(=O)(=O)N2CCN(C(=O)C3CCN(C(C)=O)CC3)CC2)cc1	-6%	10	1%	8%	-18%	-1%
OC1CCN(c2cc(-c3ccccc3)nc3cc(-c4ccc(F)cc4)nn23)CC1	15%	-8	10%	?	13µM*	2%
Cc1sc2nc(CN(C(=O)NC3CCCCC3)C3CCCCC3)[nH]c(=O)c2c1C	18µM*	-29	-22%	21µM*	?	17%[9.24 µM]

High-throughput results from PubChem.
